Results: the supplement of paper PMC9694430
Structures can show the parent of a compound that is named as a salt.

Key:
Assay in all cases: thermal shift delta Tm vs DMSO control; higher = stronger stabilization (binding)
Settings in all cases: 12.5 µM; protein concentration 2 µM
LOC_OS01G57100-cb003 = tested on: LOC_OS01G57100-cb003
Method in brief: (§1)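 Purified, E. coli-expressed rice kinase domain constructs were tested by differential scanning fluorimetry in 96-well plates: 19.5 μl of 2 μM kinase in 100 mM potassium phosphate pH 7.5, 150 mM NaCl, 10% glycerol, 5 × SYPRO Orange, plus compound in DMSO. Fluorescence was read from 25°C to 95°C at 0.05°C/s. Melting temperatures came from Boltzmann fits, and the shift is the triplicate mean relative to protein with DMSO alone.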

LOC_OS01G60330-cb001 = tested on: LOC_OS01G60330-cb001
Method in brief: as §1

LOC_OS01G60700-cb002 = tested on: LOC_OS01G60700-cb002
Method in brief: as §1

LOC_OS01G63280-cb003 = tested on: LOC_OS01G63280-cb003
Method in brief: as §1

LOC_OS01G67340-cb003 = tested on: LOC_OS01G67340-cb003
Method in brief: as §1

LOC_OS01G70970-cb002 = tested on: LOC_OS01G70970-cb002
Method in brief: as §1

LOC_OS02G07810-cb001 = tested on: LOC_OS02G07810-cb001
Method in brief: as §1

LOC_OS02G08530-cb003 = tested on: LOC_OS02G08530-cb003
Method in brief: as §1

LOC_OS02G14120-cb001 = tested on: LOC_OS02G14120-cb001
Method in brief: as §1

LOC_OS02G17970-cb001 = tested on: LOC_OS02G17970-cb001
Method in brief: as §1

SMILES	thermal shift delta Tm (LOC_OS01G57100-cb003)	thermal shift delta Tm (LOC_OS01G60330-cb001)	thermal shift delta Tm (LOC_OS01G60700-cb002)	thermal shift delta Tm (LOC_OS01G63280-cb003)	thermal shift delta Tm (LOC_OS01G67340-cb003)	thermal shift delta Tm (LOC_OS01G70970-cb002)	thermal shift delta Tm (LOC_OS02G07810-cb001)	thermal shift delta Tm (LOC_OS02G08530-cb003)	thermal shift delta Tm (LOC_OS02G14120-cb001)	thermal shift delta Tm (LOC_OS02G17970-cb001)
Oc1ccc(-c2nc(-c3ccc(F)cc3)c(-c3ccncc3)[nH]2)cc1	1.5 °C	0.98 °C	2.02 °C	0.47 °C	-0.26 °C	0.63 °C	1.96 °C	1.58 °C	0.99 °C	1.05 °C
COc1cc(-c2cc(-c3ccc(N4CCNCC4)cc3)cnc2C)cc(OC)c1OC	-0.02 °C	1.13 °C	0.16 °C	-0.05 °C	0.51 °C	0.29 °C	0.05 °C	0.49 °C	1.25 °C	0.44 °C
Cc1cc2c(F)c(Oc3ncnn4cc(OC[C@@H](C)OC(=O)[C@H](C)N)c(C)c34)ccc2[nH]1	2.01 °C	2.03 °C	1.53 °C	0.53 °C	0.06 °C	0.49 °C	0.41 °C	0.78 °C	0.99 °C	0.23 °C
Cc1cc(O)c(-c2ccc([C@@H](C)CN)cc2)c2c1[nH]c(=O)c1sccc12 [OTS514 hydrochloride]	-0.04 °C	2.08 °C	1.5 °C	0.46 °C	0.86 °C	0.57 °C	0.41 °C	1.3 °C	4.21 °C	1.52 °C
CONC(=O)c1ccccc1Nc1cc(Nc2cc(C)nn2C(C)C)ncc1Cl	0.63 °C	0.07 °C	0.19 °C	0.5 °C	0.98 °C	1.15 °C	-0.17 °C	1.79 °C	3.22 °C	0.4 °C
CNc1nc(Nc2cn(C(C)(C)C#N)nc2C)ncc1C(F)(F)F	1.92 °C	1.38 °C	1.27 °C	0.69 °C	0.49 °C	0.2 °C	0.4 °C	0.86 °C	0.65 °C	1.09 °C
COc1cc2ncnc(Nc3cccc(Cl)c3F)c2cc1OC(=O)N1CCN(C)C[C@H]1C	1.43 °C	1.34 °C	0.77 °C	0.24 °C	0.62 °C	0.55 °C	0.42 °C	0.94 °C	0.64 °C	0.79 °C
Cc1cc(Nc2cc(N3CCN(C)CC3)nc(/C=C/c3ccccc3)n2)n[nH]1	0.41 °C	9.2 °C	0.77 °C	0.17 °C	0.51 °C	3.04 °C	0.72 °C	2.41 °C	7.14 °C	-0.1 °C
CC[C@H](CO)Nc1nc(NCc2ccccc2)c2ncn(C(C)C)c2n1 [Roscovitine (Seliciclib,CYC202)]	0.43 °C	0.99 °C	0.89 °C	0.16 °C	-0.54 °C	0.28 °C	0.93 °C	0.8 °C	0.04 °C	0.31 °C
CN1CCC(COc2cnc(-c3cccc(Cn4nc(-c5cccc(C#N)c5)ccc4=O)c3)nc2)CC1	0.71 °C	0.27 °C	0.62 °C	-0.13 °C	-0.02 °C	0.15 °C	0.34 °C	0.12 °C	0.1 °C	0.24 °C
CCCCCCCCCCCCc1ccc(S(=O)(=O)Nc2nncs2)cc1	2.08 °C	0.81 °C	0.86 °C	0.54 °C	-1.07 °C	0.27 °C	1.33 °C	0.91 °C	-0.22 °C	0.86 °C
CC1(COc2ccc3c(c2)ncn3-c2ccc3cccc(N4CCC(N)CC4)c3n2)COC1	1.84 °C	0.86 °C	0.41 °C	0.93 °C	3.44 °C	7.9 °C	0.2 °C	3.47 °C	11.5 °C	0.58 °C
C[C@H](Nc1ncnc2nc[nH]c12)c1cc2cccc(Cl)c2c(=O)n1-c1ccccc1 [Duvelisib (IPI-145, INK1197)]	-0.45 °C	0.3 °C	1.43 °C	0.2 °C	0.06 °C	0.33 °C	0.73 °C	0.77 °C	0.47 °C	0.68 °C
Cc1nc(NC(=O)N2CCC[C@H]2C(N)=O)sc1-c1ccnc(C(C)(C)C(F)(F)F)c1 [Alpelisib (BYL719)]	0.37 °C	0.43 °C	1.65 °C	0.27 °C	0.12 °C	0.36 °C	0.62 °C	-0.09 °C	2.13 °C	1.03 °C
CC(C)c1c2cc(-c3ccnc(NC4CCC(NC5CCOCC5)CC4)n3)ccc2nn1C (stereo not given)	0.61 °C	0.07 °C	0.86 °C	0.36 °C	0.46 °C	0.29 °C	0.41 °C	1.38 °C	4.79 °C	0.57 °C
O=c1cc(N2CCOCC2)oc2c(-c3cccc4c3sc3ccccc34)cccc12	0.74 °C	0.23 °C	-0.43 °C	-0.77 °C	-0.51 °C	-0.71 °C	-0.42 °C	0.52 °C	0.46 °C	0.12 °C
COc1ccc(CCNCc2ccc(OCc3ccc(Cl)nc3)c(OC)c2)cc1OC	1.03 °C	0.8 °C	0.19 °C	-0.28 °C	0.24 °C	0.23 °C	0.28 °C	0.56 °C	0.14 °C	0.22 °C
CCS(=O)(=O)c1cccc(-c2cc(C(=O)NC3CCN(C)CC3)c(C)c3[nH]c4ncc(C)cc4c23)c1	1.61 °C	3.88 °C	0.41 °C	-0.02 °C	0.99 °C	6.38 °C	0.49 °C	4.38 °C	10.6 °C	0.54 °C
CCCS(=O)(=O)Nc1ccc(F)c(C(=O)c2c[nH]c3ncc(-c4ccc(Cl)cc4)cc23)c1F [Vemurafenib (PLX4032, RG7204)]	3.36 °C	10.2 °C	0.62 °C	14.8 °C	3.46 °C	3.78 °C	2.03 °C	1.07 °C	4.6 °C	1.48 °C

SMILES	thermal shift delta Tm (LOC_OS01G57100-cb003)	thermal shift delta Tm (LOC_OS01G60330-cb001)	thermal shift delta Tm (LOC_OS01G60700-cb002)	thermal shift delta Tm (LOC_OS01G63280-cb003)	thermal shift delta Tm (LOC_OS01G67340-cb003)	thermal shift delta Tm (LOC_OS01G70970-cb002)	thermal shift delta Tm (LOC_OS02G07810-cb001)	thermal shift delta Tm (LOC_OS02G08530-cb003)	thermal shift delta Tm (LOC_OS02G14120-cb001)	thermal shift delta Tm (LOC_OS02G17970-cb001)
COc1cc2ncnc(Sc3nnc(C)s3)c2cc1OC	0.73 °C	0.26 °C	0.74 °C	-0.21 °C	0.41 °C	-0.08 °C	-0.06 °C	0.96 °C	2.55 °C	-0.07 °C
CCn1cc(-c2ccnc3[nH]c(-c4cccc(CN(C)C)c4)cc23)c(-c2ccc(NC(=O)N(C)C)cc2)n1	1.51 °C	0.61 °C	1.18 °C	2.91 °C	0.66 °C	0.18 °C	0.49 °C	1.02 °C	6.39 °C	1.01 °C
COC1(c2sc3c(N4CCOCC4)nc(-c4cnc(N)nc4)nc3c2C)COC1	0.25 °C	2.64 °C	0.38 °C	-0.37 °C	0.5 °C	0.89 °C	0.33 °C	2.22 °C	0.63 °C	0.32 °C
COc1cc2nccc(Oc3ccc(NC(=O)Nc4cc(C)on4)c(Cl)c3)c2cc1OC [Tivozanib (AV-951)]	1.99 °C	1.29 °C	0.04 °C	1.3 °C	0.1 °C	0.66 °C	0.91 °C	1.02 °C	6.58 °C	0.14 °C
COc1cc2ncnc(Nc3ccc(Oc4ccccc4)cc3C)c2cc1OC	1.05 °C	0.33 °C	0.09 °C	0.54 °C	0.17 °C	0.47 °C	-1.03 °C	0.5 °C	3.14 °C	0.03 °C
Cc1c[nH]c2nc(Nc3ccc(N4CCN(C)CC4)c(F)c3)nc(-c3cccc(CC#N)c3)c12	5.04 °C	11.8 °C	1.98 °C	3.25 °C	11.9 °C	8.75 °C	1.04 °C	6.49 °C	15.2 °C	1.24 °C
CNc1nc(Nc2cnn([C@H]3CCN(C4COC4)C[C@@H]3F)c2Cl)ncc1C(F)(F)F	0.76 °C	2.09 °C	0.99 °C	0.1 °C	0.67 °C	1.35 °C	0.49 °C	2.55 °C	2.26 °C	0.35 °C
FC(F)(F)c1ccc(CNc2ccc(Cc3c[nH]c4ncc(Cl)cc34)cn2)cn1 [Pexidartinib (PLX3397)]	1.87 °C	3.92 °C	0.67 °C	2.9 °C	3.78 °C	2.89 °C	1.03 °C	3.22 °C	9.87 °C	2.01 °C
Cc1nc(Nc2cnn(C3CCNCC3)c2)nc2c1N(C)C(=O)c1cc3ccccc3cc1N2C	0.83 °C	1.06 °C	0.29 °C	0.05 °C	1.06 °C	0.51 °C	0.09 °C	1.07 °C	1.04 °C	-0.03 °C
Cc1[nH]c(/C=C2\C(=O)Nc3ccc(S(=O)(=O)N(C)c4cccc(Cl)c4)cc32)c(C)c1C(=O)N1CCN(C)CC1	1.03 °C	5.91 °C	0.86 °C	-0.04 °C	-0.53 °C	0.47 °C	-0.12 °C	3.7 °C	8.19 °C	-0.27 °C
CO[C@H]1C[C@@H]2CC[C@@H](C)[C@@](O)(O2)C(=O)C(=O)N2CCCC[C@H]2C(=O)O[C@H]([C@H](C)C[C@@H]2CC[C@H](n3cnnn3)[C@H](OC)C2)CC(=O)[C@H](C)/C=C(\C)[C@@H](O)[C@@H](OC)C(=O)[C@H](C)C[C@H](C)/C=C/C=C/C=C/1C [Zotarolimus(ABT-578)]	2.14 °C	2.43 °C	1.29 °C	0.68 °C	0.45 °C	0.71 °C	1.19 °C	0.56 °C	0.48 °C	1.06 °C
CO[C@H]1C[C@@H]2CC[C@@H](C)[C@@](O)(O2)C(=O)C(=O)N2CCCC[C@H]2C(=O)O[C@H]([C@H](C)C[C@@H]2CC[C@@H](OCCO)[C@H](OC)C2)CC(=O)[C@H](C)/C=C(\C)[C@@H](O)[C@@H](OC)C(=O)[C@H](C)C[C@H](C)/C=C/C=C/C=C/1C [Everolimus (RAD001)]	0.99 °C	1.72 °C	0.6 °C	0.26 °C	-0.17 °C	-0.1 °C	0.75 °C	0.55 °C	1.17 °C	0.76 °C
Cc1cc(Nc2cc(CN3CCOCC3)c3nc(C)c(Cc4ccc(Cl)cc4F)n3n2)n[nH]1	0.41 °C	3.94 °C	-0.8 °C	0.12 °C	1.73 °C	1.25 °C	0.19 °C	0.8 °C	8.86 °C	-0.03 °C
COc1ccc(C(=O)Nc2sc3c(c2C(N)=O)CCCC3)cc1OC	1.3 °C	1.24 °C	1.23 °C	0.62 °C	1.69 °C	0.41 °C	1.01 °C	2.12 °C	2.58 °C	0.27 °C
CN1CCN(c2ccc(Nc3cc(-c4cccc(-n5ccc6cc(C7CC7)cc(F)c6c5=O)c4CO)cn(C)c3=O)nc2)CC1	0.99 °C	0.83 °C	1.11 °C	0.24 °C	-0.1 °C	1.04 °C	0.37 °C	1.24 °C	0.2 °C	0.75 °C
Cc1c(C(=O)Nc2ccc(Oc3ccnc4[nH]cc(-c5ccccc5)c34)c(F)c2)c(=O)n(-c2ccc(F)cc2)n1C	1.48 °C	5.65 °C	1.25 °C	5.92 °C	1.81 °C	1.29 °C	0.68 °C	3.76 °C	6.85 °C	1.44 °C
CCS(=O)(=O)N1CC(CC#N)(n2cc(-c3ncnc4[nH]ccc34)cn2)C1	2.25 °C	0.75 °C	1.26 °C	1.3 °C	0.81 °C	0.39 °C	0.37 °C	1.89 °C	4.11 °C	0.86 °C
O=c1cc(-c2ccccc2)oc2c(O)c(O)ccc12 [7,8-Dihydroxyflavone]	5.23 °C	-0.01 °C	3.2 °C	1.34 °C	0.96 °C	-0.06 °C	2.73 °C	1.59 °C	0.71 °C	3.29 °C
